Screening data: PubChem, National Center for Advancing Translational Sciences (NCATS)
p53ts 39C tox: kills p53ts cells at the nonpermissive temperature | H1299-p53A138V viability at 39C, ATP luminescence, 24 h | Potency, µM (titrated, usually from 46.1 µM), for the others: top-dose activity change, negative = cell killing, most hits filed as cytotoxic | 130,000 compounds, 1.5% hits; note: % is set by controls: 0 for no effect and ±100 for the full control effect; nearly all actives have a fitted effect of over 55% in size
Imprint erasure: genomic imprint erasure induction; Potency, µM (top dose mostly 60.7 µM), inactives show at the top dose activity change, positive = activation, hits mostly activators; 110,000 compounds, 0.02% hits; mouse ES Peg3-LacZ reporter, beta-gal luminescence, 40 h
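Each well holds 300 Peg3LacZ-Neo (maternal) female ES cells incubated 40 h at 37C, 5% CO2. LacZ is measured by BetaGlo luminescence, with AC50 and maximum efficacy derived from dose-response curves.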
p53ts 32C kill: cytotoxicity in p53ts cells at permissive temperature | H1299-p53A138V at 32C, ATP luminescence viability, 24 h | Potency, µM (series often up to 46.1 µM), inactives show at the top dose activity change, negative = cytotoxicity, hits mostly cytotoxic | 130,000 compounds, 0.93% hits;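 note: 0% = DMSO and -100% = full killing by reference compound; nearly all actives have a fitted effect of over 55% in size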
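Viability by ATPlite luminescence after 24 h compound treatment (up to 46 uM) at the permissive 32C. Cells are H1299 carrying p53 A138V. Scale runs from DMSO basal to 100 uM tamoxifen as full kill; AC50 from Hill fits.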
An asterisk follows results filed as active; ? = inconclusive; · = not tested or not shown; ! = not active in a repeat; [ ] = remark or other dose. Most compounds without a hit are left out; they make up all but 1.6% or so of the library. Calls come from the whole dose curve; as a rule, active = well fitted curve in the direction sought with a large enough effect; inconclusive = small, poorly fitted or top-dose-only effect, or another doubt; inactive = no such curve, though single readings can be large; an effect the other way counts as inactive or inconclusive. Potency is the fitted concentration of half-maximal effect.

SMILES	p53ts 39C tox	Imprint erasure	p53ts 32C kill
CCc1cccc(CC)c1NC(=O)CCS(=O)(=O)c1ccc(Br)s1	0%	21%[10.9 µM]	1%
Cc1ccccc1OCC(=O)Nc1ccc(S(=O)(=O)N(Cc2ccccc2)c2ccccc2)cc1	12%	-14%[10.9 µM]	-2%
O=C(CSc1nnc2scc(-c3ccc(Cl)cc3)n12)Nc1ccc(F)cc1	-9%	7%[10.9 µM]	-10%
Cc1ccc(Nc2nc(N)nc(CSc3nncn3C)n2)cc1	13µM*	·	?
CC(=O)c1cccc(NC(=O)c2cnn3ccccc23)c1	?	-80%	?
CCCOc1ccccc1C(=O)N1CCCCC1CCN1CCCCC1 (centres undefined)	22µM*	-10%[10.9 µM]	-3%
NCCc1nc2cccnc2n1-c1ccccc1	-8%	-13%[10.9 µM]	6%
Brc1ccccc1-c1nc(-c2ccccc2)no1	?	-68%	13µM*
CCc1ccc(S(=O)(=O)c2cn(Cc3ccccc3)c3cc(F)c(F)cc3c2=O)cc1	-1%	19%[10.9 µM]	-6%
CCOC(=O)c1cc(-c2ccccc2)n(CC(=O)Nc2ccccc2OCC)c1C	47%	-4%[10.9 µM]	13%
Cc1nc(N2CCCC2)ncc1C(=O)N1CCN(c2ccc(Cl)cc2)CC1	-13%	-9%[10.9 µM]	-14%
CCOc1ccc(CNC(=O)Nc2ccc3c(c2)N(C)C(=O)c2ccccc2S3)cc1	-29%	-10%[10.9 µM]	1%
CC1CC(C)CN(S(=O)(=O)c2ccc(C(=O)Nc3nnc(-c4cccs4)o3)cc2)C1 (centres undefined)	16µM*	-32%	6%
COCCCNC(=O)CSc1c2c(nc3ccc(Cl)cc13)CCCC2	?	-8%[10.9 µM]	?
CCOc1cccc(NC(=O)CSc2ncc(-c3ccccc3)[nH]2)c1	-12%	-13%[10.9 µM]	5%
COc1ccc(-c2nnc(NC(=O)c3ccc(S(=O)(=O)N4CCc5ccccc5C4)cc3)o2)cc1	?	-7%	-18%
Cn1c(CNc2ccc(Cl)cc2)nc2ccccc21	?	-68%	?
Cc1cc(C(C)(C)CC(C)(C)C)ccc1OCCOCC[N+](C)(C)Cc1ccccc1	25µM*!	-33%	25µM*!
O=C(O)Cn1c(=O)oc2cc(S(=O)(=O)NC3CCCCC3)ccc21	3%	-7%	-7%
